Results from PubChem BioAssay (NCI).
Compounds without any hit were thinned out: in the full panel of roughly 83,000, 20% have a hit.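 Activity criterion: percent growth below 10, measured after cells in 96-well plates were exposed to a single compound concentration for 48 hours.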 Unmarked numbers belong to inactive results. Activity calls are given as the source filed them.

Each compound was assayed on MDA-MB-468 breast (assay: NCI-60 one-dose screen, 48 h (100 = growth as untreated, 0 = no growth, -100 = all killed)). Details: 10 µM unless noted.

First: OCc1ncc(-c2ccccc2)s1
Second: Nc1nccc(Nc2ccccc2)n1
The growth of the first is lower: 104% for the first, 116% for the second.

Compared with C=CCN=c1sc(-c2ccc3ccccc3c2)cn1NC(=O)c1cc2ccc1CCc1ccc(cc1)CC2, O=C(Nc1cccc2c1CCCC2)c1cc2ccccc2cc1O is lower in growth: 39.1% for the first, 33.8% for the second.

Compared with O=S(=O)(NCCNc1nccc(-c2c(-c3cccc(F)c3)nc3sccn23)n1)c1ccc(Cl)cc1, COc1ccc(-c2cc(-c3cn(-c4cccc(Cl)c4)nc3-c3ccc(OC)cc3)on2)cc1 is higher in growth: 64.5% for the first, 88.9% for the second.

Compared with Cn1ccnc1C(=O)/C=C/c1ccc(C(=O)Nc2ccc(F)cc2)cc1, COc1cc2nccc(Oc3ccc(NC(=O)C4(C(=O)Nc5ccc(F)cc5)CC4)cc3)c2cc1Oc1ccc(N)cn1 is higher in growth: 14.9% for the first, 31.7% for the second.

Compared with C[C@]12CCc3c(ccc4cc(O)ccc34)[C@@H]1C[C@H](O)[C@@H]2O, CCOC(=O)c1c(NC(=O)c2cccc(C(F)(F)F)c2)sc2cc(O)ccc12 is lower in growth: 100% for the first, 85.4% for the second.

First: Cc1cc(Br)nnc1Br
Second: CCSc1cnnc2ccccc12
The growth of the first is lower: 101% for the first, 105% for the second.

Compared with CCOC(=O)/C(=C/c1ccc([N+](=O)[O-])cc1)C(=O)c1ccccc1, O=[N+]([O-])c1ccc(Oc2ccc(-c3ccccc3)cc2)cc1 is higher in growth: 21.3% for the first, 71.4% for the second.

Compared with NC(=O)C1(Nc2ccc(Br)cc2)CCCC1, Cc1ccc(Cc2cnc(NC(=O)c3cc(Br)cs3)s2)cc1 is lower in growth: 101% for the first, 30% for the second.

First: Oc1ccccc1-c1nnc(Cn2c(Cc3cccc4ccccc34)nc3ccccc32)o1
Second: Oc1ccc(CSc2nnc(-c3ccc(Cl)cc3)n2-c2ccccc2)c2cccnc12
The growth of the first is higher: 105% for the first, 14.5% for the second.

Going from Cc1ccc(-c2nc(C#N)c(S(=O)(=O)N(C)C)o2)cc1 to Nc1ccc(N=Nc2ccc(O)cc2)c(N)n1, the growth rises from 81.6% to 83.4%.

First: CCC1(C(C)C)NC(=O)NC1=O (stereo not given)
Second: Nc1ccccc1-c1n[nH]c(=O)[nH]c1=O
The growth of the first is lower: 98.5% for the first, 135% for the second.

First: CC1(C)[C@H](O)CC[C@]2(C)[C@@H]1CC[C@@]13C[C@@H](CC[C@H]12)[C@@](O)(CO)C3
Second: C=C1C(=O)O[C@H]2[C@H]1CC/C(COC(=O)NCc1ccc(Cn3c(=O)sn(-c4ccc(Cl)cc4)c3=O)cc1)=C\CC[C@@]1(C)O[C@@H]21
The growth of the first is higher: 106% for the first, 22.6% for the second.

Compared with COc1ccc(/C(C)=C(/c2ccc(OCCCN(C)C)cc2)c2ccc(OC(=O)Cc3ccccc3)cc2)cc1, CC(C)[N+](C)(C)CC(O)COc1cccc2ccccc12 (stereo not given) is higher in growth: 87.2% for the first, 104% for the second.

Compared with CNCc1cccc2c1OCCOCCOCCN(CCN1CCOCC1)S(=O)(=O)c1ccc(cc1)-c1cnc(N)c(n1)C(=O)N2, O=C1[C@@H]2Cc3c([nH]c4ccccc34)[C@@H](c3ccc(Cl)cc3)N2C(=O)CN1C1CCN(Cc2c(F)cccc2F)CC1 is lower in growth: 53.9% for the first, 40.3% for the second.

First: CCCCCCCCCCCCCC(=S)NCCCC[C@H](NC(=O)OCc1ccccc1)C(=O)Nc1ccccc1
Second: CCCCCCCCNC(C)C(O)c1ccc(SC(C)C)cc1 (stereo not given)
The growth of the first is higher: 27.1% for the first, 17.6% for the second.

For COc1cc2ncnc(-n3ncc4cc(NC(=O)Nc5ccc(Cl)c(C)c5)ccc43)c2cc1OC, the growth was 93.6%.

In the case of COC(=O)/C=C/c1cc(OC(C)=O)c2c(c1)[C@@H](C(=O)OC)[C@H](c1ccc(OC(C)=O)c(OC(C)=O)c1)O2, the growth is reported as -1.27% (active).
For Cc1nc2ccccc2c(/C=C/c2ccc(Cl)cc2)c1C(=O)/C=C/c1ccc(Cl)cc1, the growth was -50.9% (active).
In the case of CC(C)[O-].CC(C)[O-].CN(CCN(C)Cc1cc(F)cc(F)c1[O-])Cc1cc(F)cc(F)c1[O-].[Ti+4], the growth is reported as -36.8% (active).
For O=S1(=O)C=C(c2ccccc2)C(c2ccccc2)=C1, the growth was -68.5% (active).
In the case of Cc1ccc(NS(=O)(=O)c2ccc3c(c2)C2OCCC2C(c2ccc(C(=O)C(C)C)cc2)N3)cc1C (stereo not given), the growth is reported as -4.81% (active).
In the case of Fc1ccc2[nH]cc(-c3nc(-c4c[nH]c5ccncc45)cs3)c2c1, the growth is reported as -65.6% (active).
With C=C1C(=O)O[C@H]2[C@H]1CC/C(CNC(=O)c1c[nH]c3ccc(F)cc13)=C\CC[C@@]1(C)O[C@@H]21 the growth was -55.8% (active).
In the case of COC(=O)[C@]12CC[C@@H](C)[C@H](C)[C@@H]1C1=CC[C@@H]3[C@@]4(C)C(c5ncon5)=C[C@@](C)(CO)C4=CC[C@@]3(C)[C@]1(C)CC2, the growth is reported as -28.9% (active).
For Cc1cc(Cc2cc(C)c(O)c(C)c2)cc(C)c1O, the growth was -0.94% (active).
